The panel holds about 83,000 compounds, 20% with a hit somewhere; the sample as a whole holds those more often.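 96-well plates, one dose, 48 hours. Percent growth reported; active if below 10.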 Activity calls are given as the source filed them.
How the values were obtained:
Assay in all cases: NCI-60 one-dose screen, 48 h (100 = growth as untreated, 0 = no growth, -100 = all killed)
Settings in all cases: 10 µM unless noted
HCT-15 colon = system: HCT-15 colon
HT29 colon = system: HT29 colon
SNB-75 CNS = system: SNB-75 CNS
SNB-19 CNS = system: SNB-19 CNS
U251 CNS = system: U251 CNS
PC-3 prostate = system: PC-3 prostate
UACC-62 melanoma = system: UACC-62 melanoma
LOX IMVI melanoma = system: LOX IMVI melanoma
SK-MEL-28 melanoma = system: SK-MEL-28 melanoma

Measured: growth

CCOC(=O)c1c(C(=O)OCC)c2cc(-c3ccn4c(C(=O)c5ccccc5)c(C(=O)OCC)c(C(=O)OCC)c4c3)ccn2c1C(=O)c1ccccc1
inactive: HCT-15 colon 95.6% | HT29 colon 97.3% | SNB-75 CNS 84.1% | SNB-19 CNS 100% | U251 CNS 99.7% | PC-3 prostate 80.6% | UACC-62 melanoma 85.2% | LOX IMVI melanoma 85.1% | SK-MEL-28 melanoma 113%

CSc1ccc(SC2c3ccc(C)cc3Oc3nc(N)c(C#N)c(N)c32)cc1 (stereo not drawn)
active: HCT-15 colon -74.3% | HT29 colon -65.1% | SNB-75 CNS -36.4% | SNB-19 CNS -96% | U251 CNS -90.8% | PC-3 prostate -76.2% | UACC-62 melanoma -75.1% | LOX IMVI melanoma -92.6% | SK-MEL-28 melanoma -86.7%

Cc1ncc(C(=O)Nc2ccc(CN3CCN(C)CC3)c(C(F)(F)F)c2)cc1C#Cc1cnc2cccnn12
active: HCT-15 colon 4.12% | HT29 colon 0.719% | SNB-75 CNS -71.7% | SNB-19 CNS 7.27% | U251 CNS 7.52% | PC-3 prostate 5.7% | UACC-62 melanoma -16.9% | LOX IMVI melanoma -18.3% | SK-MEL-28 melanoma -14.4%

O=c1cc(/C(=C2/C=CC=N2)c2ccc[nH]2)c2cc(Cl)ccc2o1
inactive: HCT-15 colon 35.1% | HT29 colon 47.9% | SNB-75 CNS 24.6% | SNB-19 CNS 25.7% | U251 CNS 14.4% | PC-3 prostate 38.9% | UACC-62 melanoma 42.9% | LOX IMVI melanoma 34.3% | SK-MEL-28 melanoma 61.8%

CCCCCCN(CCCCCC)C(=N)c1ccnc2ccccc12
active: HT29 colon 8.96%
inactive: HCT-15 colon 65.9% | SNB-75 CNS 57.6% | SNB-19 CNS 84.1% | U251 CNS 63.9% | PC-3 prostate 58.3% | UACC-62 melanoma 81.3% | LOX IMVI melanoma 30% | SK-MEL-28 melanoma 88.4%

CC1=C(O)C(=O)C(C(C#N)(C#N)C(C#N)C#N)C1 (stereo not drawn)
inactive: HCT-15 colon 98.9% | HT29 colon 111% | SNB-75 CNS 81.5% | SNB-19 CNS 108% | U251 CNS 113% | PC-3 prostate 106% | UACC-62 melanoma 97.6% | LOX IMVI melanoma 96.5% | SK-MEL-28 melanoma 114%

CN(Cc1cc(Cl)cc(Cl)c1O)Cc1cc(Cl)cc(Cl)c1O
inactive: HCT-15 colon 40.5% | HT29 colon 94.1% | SNB-75 CNS 75.5% | SNB-19 CNS 73.3% | U251 CNS 58.6% | PC-3 prostate 80.9% | UACC-62 melanoma 64.8% | LOX IMVI melanoma 57.7% | SK-MEL-28 melanoma 86.9%

From PubChem BioAssay (NCI)
